From PubChem BioAssay (Tox21)
Inconclusive results are not listed. The source made the active and inactive calls. Unless noted, calls come from the whole dose curve; as a rule, active = well fitted curve in the direction sought with a large enough effect in the repeat runs; inconclusive = weak or mixed curves; inactive = no such curve, though single readings can be large; an effect the other way counts as inactive or inconclusive.

What was measured:
[1] = qHTS assay to identify small molecule antagonists of the constitutive androstane receptor (CAR) signaling pathway - cell viability counter screen (AID 1224837); note: nearly all actives have a fitted effect of over 45% in size; note: potency is the fitted concentration of half-maximal effect
In short: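 To flag cytotoxic false antagonists, HepG2 hCAR/CYP2B6-2.2kb cells were treated 23 hr with 15-concentration compound series and 50 nM CITCO at 37 C/5% CO2; CellTiter-Fluor fluorescence was the measured end point.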

[2] = target: Nuclear receptor subfamily 1 group I member 3 (Homo sapiens) (UniProt Q14994); experiment: qHTS assay to identify small molecule antagonists of the constitutive androstane receptor (CAR) signaling pathway (AID 1224838);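 note: HepG2 cells stably expressing hCAR with CYP2B6 luciferase reporter stimulated by CITCO; nearly all actives have a fitted effect of over 40% in size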; note: potency is the fitted concentration of half-maximal effect
Chain of Nuclear receptor subfamily 1 group I member 3 (Homo sapiens) (Q14994 whole entry, looked up): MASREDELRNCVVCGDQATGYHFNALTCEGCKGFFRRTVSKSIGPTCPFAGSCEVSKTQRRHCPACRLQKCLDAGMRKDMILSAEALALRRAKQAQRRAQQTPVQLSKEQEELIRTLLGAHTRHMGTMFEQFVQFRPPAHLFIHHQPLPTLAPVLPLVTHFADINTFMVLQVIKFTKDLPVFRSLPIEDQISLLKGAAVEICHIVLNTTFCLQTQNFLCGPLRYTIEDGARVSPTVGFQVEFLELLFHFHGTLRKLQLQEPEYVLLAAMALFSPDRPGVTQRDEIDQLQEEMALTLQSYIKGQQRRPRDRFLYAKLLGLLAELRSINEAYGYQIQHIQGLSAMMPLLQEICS
In short: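 Human hepatoma HepG2 cells expressing hCAR and a CYP2B6 promoter (2.2 kb) luciferase construct; compound titration (15 points) with 50 nM CITCO final, 24 h at 37 C/5% CO2; luminescence via ONE-Glo after 30 min at room temperature.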

[3] = target: Nuclear receptor subfamily 1 group I member 3 (Homo sapiens) (UniProt Q14994); experiment: qHTS assay to identify small molecule agonists of the constitutive androstane receptor (CAR) signaling pathway (AID 1224839);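 note: HepG2 cells stably carrying human CAR and a CYP2B6 luciferase reporter; nearly all actives have a fitted effect of over 15% in size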
In short: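 Using human hepatoma HepG2 cells engineered with hCAR and a CYP2B6-2.2kb reporter, 15-concentration compound series were incubated 24 h alongside PK11195 at 0.75 uM final, with luminescence quantified afterwards.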

[4] = qHTS assay to identify small molecule antagonists of the estrogen related receptor signaling pathway with the pleiotropic PPARgamma coactivator (PGC) from Tox21 10K library - cell viability counter screen (AID 1224840; active = well fitted cell-killing curve with a large enough effect in the repeat runs, not every such curve was filed as active; note: nearly all actives have a fitted effect of over 40% in size; note: potency is the fitted concentration of half-maximal effect)
In short: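 Seeded PGC/ERR cells (2,000/well, 6 h, 37 C/5% CO2) get compound by pin tool; 17.5 h incubation at 37 C; CellTiter-Fluor added, 30 min, fluorescence measured.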

[5] = qHTS assay to identify small molecule antagonists of the estrogen related receptor signaling pathway with the pleiotropic PPARgamma coactivator (PGC) from Tox21 10K library (AID 1224841; call rule not given here; note: actives are mostly falling curves and most rising ones were filed inactive; nearly all actives have a fitted effect of over 50% in size)
In short: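 Test chemicals dissolved in DMSO were applied to pre-incubated (6 h) PGC/ERR cells at 2,000 cells/well for an 18 h, 37 C treatment; reporter luminescence was then read using One-Glo.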

[6] = qHTS assay to identify small molecule agonists of the estrogen related receptor signaling pathway with the pleiotropic PPARgamma coactivator (PGC) from Tox21 10K library (AID 1224842); note: nearly all actives have a fitted effect of over 15% in size
In short: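 Luminescence from One-Glo (30 min, room temperature) measured after PGC/ERR cells had 18 h at 37 C with pinned compound (23 nL in DMSO). Cells had been seeded at 2,000 per well and pre-incubated 6 h.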

[7] = target: Thyrotropin receptor (Homo sapiens) (UniProt P16473); experiment: qHTS assay to identify small molecule agonists of the thyroid stimulating hormone receptor (TSHR) signaling pathway (AID 1224843; calls by dose curve; note: nearly all actives have a fitted effect of over 45% in size)
Chain of Thyrotropin receptor (Homo sapiens) (P16473 whole entry, looked up): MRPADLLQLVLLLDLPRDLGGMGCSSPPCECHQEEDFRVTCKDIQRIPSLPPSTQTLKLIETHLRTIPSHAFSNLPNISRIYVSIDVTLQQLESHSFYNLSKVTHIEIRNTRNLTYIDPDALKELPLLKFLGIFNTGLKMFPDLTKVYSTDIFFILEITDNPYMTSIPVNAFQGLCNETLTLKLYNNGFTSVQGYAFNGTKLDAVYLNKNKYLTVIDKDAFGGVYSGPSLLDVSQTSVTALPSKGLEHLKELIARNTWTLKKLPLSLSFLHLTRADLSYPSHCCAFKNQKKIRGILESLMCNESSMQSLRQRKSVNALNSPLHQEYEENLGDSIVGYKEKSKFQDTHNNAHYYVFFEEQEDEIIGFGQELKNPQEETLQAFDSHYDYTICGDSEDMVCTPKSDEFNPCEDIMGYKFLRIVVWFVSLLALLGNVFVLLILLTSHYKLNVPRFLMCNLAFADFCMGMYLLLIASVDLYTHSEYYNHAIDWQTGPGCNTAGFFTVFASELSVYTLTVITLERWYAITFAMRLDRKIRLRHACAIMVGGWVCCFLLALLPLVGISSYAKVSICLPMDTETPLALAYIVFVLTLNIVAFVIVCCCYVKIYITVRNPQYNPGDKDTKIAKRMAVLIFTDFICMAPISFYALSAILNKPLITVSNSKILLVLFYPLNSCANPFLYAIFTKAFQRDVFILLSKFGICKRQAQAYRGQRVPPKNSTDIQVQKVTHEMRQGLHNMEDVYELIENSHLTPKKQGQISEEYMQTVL
In short: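 Agonist activity read as cAMP rise via d2/cryptate HTRF competition, 1 h room-temperature detection, in HEK293 cells expressing TSHR. Fifteen-point titrations, each run in triplicate, with a 30 min room-temperature incubation beforehand.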

[8] = qHTS assay to identify small molecule agonists of the hypoxia (HIF-1) signaling pathway - cell viability counter screen (AID 1224844; calls by dose curve; note: nearly all actives have a fitted effect of over 50% in size; note: potency is the fitted concentration of half-maximal effect)
In short: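 HRE-bla ME-180; 0.5% dFBS; cpd 17 h, 37C, 5% CO2; CellTiter-Glo lum., 30 min RT, post-FRET read, same wells.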

[9] = qHTS assay to identify small molecule agonists of H2AX (AID 1224845; active = well fitted activation curve with a large enough effect in the signal ratio in the repeat runs, not every such curve was filed as active; the % refers to the signal ratio)
In short: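 Phospho-H2AX Ser139 measured by HTRF (ex 320 nm; em 665 and 620 nm) after 24 hr antibody incubation. Compounds, 15 concentrations, 0.76% DMSO, were applied to CHO-K1 cells for 3hr at 37C before lysis.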

[10] = qHTS assay to identify small molecule agonists of the hypoxia (HIF-1) signaling pathway (AID 1224846; active = well fitted activation curve with a large enough effect in the signal ratio in the repeat runs, not every such curve was filed as active; the % refers to the signal ratio)
In short: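 Reporter induction in HRE-bla ME-180 cells is taken as agonism: cells sit 5 hrs after plating, receive compounds or DMSO only, incubate 17 hrs at 37C under 5% CO2, and are loaded with CCF4-AM for beta-lactamase FRET measurement.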

[11] = qHTS assay to identify small molecule antagonists of the estrogen related receptor (ERR) signaling pathway from Tox21 library (AID 1224848); note: nearly all actives have a fitted effect of over 50% in size; note: potency is the fitted concentration of half-maximal effect
In short: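 Luciferase luminescence (ONE-Glo, 30 min room temperature) was the read-out. Cells of the NTP-supplied ERR line, 2,000 per well, were given 6 h at 37 C before compound addition in DMSO and 18 h exposure at 37 C.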

[12] = qHTS RealTime-Glo MT Cell Viability Assay in HepG2 cells - 24 hour (AID 1224867); note: nearly all actives have a fitted effect of over 50% in size; note: potency is the fitted concentration of half-maximal effect
In short: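 HepG2 cells were seeded at 600 cells/well together with NanoLuc luciferase and a cell-permeant prosubstrate, preincubated 5 h at 37 C/5% CO2, then pin-dosed with compounds in DMSO. Nonlytic luminescence from viable cells was read at each time point.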

[13] = qHTS RealTime-Glo MT Cell Viability Assay in HEK293 cells - 32 hour (AID 1224868); note: nearly all actives have a fitted effect of over 50% in size; note: potency is the fitted concentration of half-maximal effect
In short: (§1)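 HEK293 cells were seeded at 600 cells/well together with NanoLuc luciferase and cell-permeant prosubstrate, preincubated 5 h at 37 C/5% CO2, then given compound in DMSO by pintool. Luminescence from viable-cell prosubstrate reduction was read repeatedly over 40 h.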

[14] = qHTS RealTime-Glo MT Cell Viability Assay in HEK293 cells - 16 hour (AID 1224872); note: nearly all actives have a fitted effect of over 50% in size; note: potency is the fitted concentration of half-maximal effect
In short: as §1

[15] = qHTS RealTime-Glo MT Cell Viability Assay in HepG2 cells - 8 hour (AID 1224873); note: nearly all actives have a fitted effect of over 55% in size; note: potency is the fitted concentration of half-maximal effect
In short: (§2)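 Real-time viability: cells seeded at 600 per well together with NanoLuc and cell-permeant prosubstrate, compounds added after 5 h incubation. Luminescence tracked at 0, 8, 16, 24, 32 and 40 h of exposure.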

[16] = qHTS assay to identify small molecule agonists of the estrogen related receptor (ERR) signaling pathway from Tox21 library (AID 1224849; calls by dose curve; note: nearly all actives have a fitted effect of over 15% in size); settings: ERR reporter cell line, ONE-Glo luciferase, 18 h; at 92.4 µM (top of the series) unless noted
In short: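 Tox21 compounds tested for ERR agonism in an NTP reporter cell line: 18 h treatment at 37 C, then ONE-Glo luminescence.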

[17] = A CellTox Green Cytotoxicity Assay to monitor cytotoxicity in HEK293 cells - 0 hour (AID 1224869); note: nearly all actives have a fitted effect of over 50% in size
In short: (§3)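 Tox21 screen in HEK293: membrane-impermeant cyanine dye fluoresces on binding dead-cell DNA; compound pinned 5 h post-seeding, plates held at 37 C, signal read repeatedly through 40 h.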

[18] = qHTS RealTime-Glo MT Cell Viability Assay in HepG2 cells - 40 hour (AID 1224870); note: nearly all actives have a fitted effect of over 50% in size; note: potency is the fitted concentration of half-maximal effect
In short: as §2

[19] = A CellTox Green Cytotoxicity Assay to monitor cytotoxicity in HEK293 cells - 40 hour (AID 1224871); note: nearly all actives have a fitted effect of over 45% in size; note: potency is the fitted concentration of half-maximal effect
In short: as §3

[20] = qHTS assay to identify small molecule agonists of H2AX - cell viability counter screen (AID 1224847; calls by dose curve; note: nearly all actives have a fitted effect of over 30% in size; note: potency is the fitted concentration of half-maximal effect)
In short: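 After overnight plating of 1000 CHO-K1 cells per well, a 15-concentration compound series was applied for 3 hr at 37C. Luminescence from CellTiter-Glo, read following 30 min at room temperature, reflected cell viability.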
% is set by controls: 0 for no effect and ±100 for the full control effect.

CC1(C)COCN1
inactive: Potency [1] | Potency [2] | Potency [3] | Potency [4] | Potency [5] | Potency [6] | Potency [7] | Potency [8] | Potency [9] | outcome [10] | Potency [11] | Potency [12] | Potency [13] | Potency [14] | Potency [15]

CN1CN(C)CN(C)C1
inactive: Potency [1] | Potency [2] | Potency [3] | Potency [4] | Potency [5] | Potency [6] | Potency [7] | Potency [9] | outcome [10] | Potency [11] | activity change, positive = activation [16] 7.33% | Potency [12] | Potency [17] | Potency [18] | Potency [19] | Potency [14]

C=C(C)CCCC
inactive: Potency [1] | Potency [2] | Potency [3] | Potency [4] | Potency [6] | Potency [7] | Potency [8] | Potency [9] | outcome [10] | Potency [20] | Potency [11] | activity change, positive = activation [16] 6.79% | Potency [12] | Potency [13] | Potency [17] | Potency [19] | Potency [14]

CCC1CCCCC1
inactive: Potency [1] | Potency [2] | Potency [3] | Potency [4] | Potency [6] | Potency [7] | Potency [8] | outcome [10] | Potency [11] | activity change, positive = activation [16] 11.4% | Potency [12] | Potency [13] | Potency [17] | Potency [18] | Potency [19] | Potency [14] | Potency [15]

O=C1OC(OC(=O)c2cccnc2Nc2cccc(C(F)(F)F)c2)c2ccccc21 (stereo not drawn)
inactive: Potency [1] | Potency [2] | Potency [3] | Potency [4] | Potency [5] | Potency [6] | Potency [7] | Potency [8] | Potency [20] | Potency [11] | activity change, positive = activation [16] -0.557% [at 42.5 µM] | Potency [12] | Potency [13] | Potency [17] | Potency [18] | Potency [14] | Potency [15]

CCCCOCC
inactive: Potency [1] | Potency [2] | Potency [3] | Potency [4] | Potency [5] | Potency [6] | Potency [7] | Potency [8] | Potency [9] | outcome [10] | Potency [20] | Potency [11] | activity change, positive = activation [16] -0.464% | Potency [12] | Potency [17] | Potency [18] | Potency [19] | Potency [15]

O=CC1CC1
inactive: Potency [1] | Potency [2] | Potency [3] | Potency [4] | Potency [7] | Potency [9] | outcome [10] | Potency [20] | Potency [12] | Potency [13] | Potency [17] | Potency [18] | Potency [19] | Potency [14] | Potency [15]

CCCCCCCCCCCCCC[n+]1ccccc1
inactive: Potency [3] | Potency [6] | Potency [9] | activity change, positive = activation [16] -77.5% | Potency [17]
active: Potency [1] 9.69 µM | Potency [2] 48.6 µM | Potency [4] 54.5 µM | Potency [20] 56.6 µM | Potency [11] 1.37 µM | Potency [12] 19.5 µM | Potency [13] 4.9 µM | Potency [18] 9.77 µM | Potency [19] 38.9 µM | Potency [14] 27.5 µM | Potency [15] 49 µM

CCCCN(C)C
inactive: Potency [1] | Potency [2] | Potency [3] | Potency [4] | Potency [7] | Potency [8] | outcome [10] | Potency [20] | Potency [12] | Potency [13] | Potency [17] | Potency [18] | Potency [19] | Potency [14] | Potency [15]

CC(C)=CCCC(C)CCOC(=O)C(C)C (stereo not drawn)
inactive: Potency [1] | Potency [2] | Potency [3] | Potency [4] | Potency [7] | Potency [8] | Potency [9] | outcome [10] | Potency [12] | Potency [17] | Potency [18] | Potency [19] | Potency [14]

CCOC(=O)CN
inactive: Potency [1] | Potency [2] | Potency [3] | Potency [4] | Potency [7] | Potency [8] | Potency [9] | outcome [10] | Potency [20] | Potency [12] | Potency [13] | Potency [19] | Potency [14] | Potency [15]

SCCCCCCCCS
inactive: Potency [1] | Potency [2] | Potency [3] | Potency [4] | Potency [7] | Potency [8] | outcome [10] | Potency [20] | Potency [12] | Potency [13] | Potency [18] | Potency [19] | Potency [14]

CCCCCCCCC(C)=O
inactive: Potency [1] | Potency [2] | Potency [3] | Potency [4] | Potency [7] | Potency [8] | Potency [9] | outcome [10] | Potency [20] | Potency [12] | Potency [13] | Potency [17] | Potency [19] | Potency [14] | Potency [15]

CCCC(O)C(O)CO (stereo not drawn)
inactive: Potency [1] | Potency [2] | Potency [3] | Potency [4] | Potency [7] | Potency [8] | Potency [9] | outcome [10] | Potency [12] | Potency [13] | Potency [17] | Potency [18] | Potency [14] | Potency [15]

Brc1ccccc1-c1ccccc1
active: Potency [8] 36.8 µM
inactive: Potency [1] | Potency [2] | Potency [3] | Potency [4] | Potency [6] | Potency [11] | Potency [12] | Potency [17] | Potency [18] | Potency [15]

CC(C)C(=O)OCc1ccccc1
inactive: Potency [1] | Potency [2] | Potency [3] | Potency [4] | Potency [7] | Potency [8] | outcome [10] | Potency [20] | Potency [12] | Potency [17] | Potency [18] | Potency [15]
